The text below walks through data of PubChem BioAssay (NCATS).

Structures are written as SMILES. “And” between values parts separate entries of the source, which are not always exact repeats. Equal entries are not always repeated. Inconclusive results are not listed. Unmarked numbers belong to inactive results. The source made the active and inactive calls. Calls follow the shape of the dose curve; as a rule, active = well fitted cell-killing curve with a large enough effect; inconclusive = small, poorly fitted or top-dose-only effect; inactive = flat fitted curve, though single readings scatter.
% is scaled to controls: 0 for no effect and ±100 for the full control effect; potency is read from the fitted curve at half-maximal effect.

The nature of this test: Cellular viability qHTS for adrenocortical cancer (ACC) cell line SW-13 (AID 1963989). Also: nearly all actives have a fitted effect of over 65% in size.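 As to activity (max response): cells grown in serum-free medium with ITS supplement.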 The settings on record: SW-13 ACC cells viability, CellTiter-Glo, 48 h; activity (max response): hits give low values. From the text:
PI: Naris Nilubol, MD Surgical Oncology Program, National Cancer Institute (NCI) National Institute of Health (NIH), Bethesda, Maryland Adrenocortical cancer (ACC) is a rare malignancy with poor survival outcomes and few treatment options. Currently, mitotane is the only FDA-approved therapy for ACC. Although adjuvant radiation therapy is rarely utilized, it has the potential to improve survival in select cases. Through a quantitative high-throughput drug screen (qHTS), we identified auranofin (AF), a thioredoxin reductase (TXNRD) inhibitor, as a promising candidate drug. This study aims to evaluate whether AF can enhance the efficacy of radiation therapy in the treatment of ACC. Two human ACC cell lines, SW-13 and NCI-H295R, were screened using the National Center for Advancing Translational Sciences (NCATS) Pharmaceutical Collection (NPC) and the Mechanism Interrogation PlatE (MIPE) library (~4,991 compounds). CellTiter-Glo (Cat # G7570, Promega, Madison, WI) was utilized to measure cell viability. Described herein are the results of the corresponding viability assay.
PROTOCOL TABLE (as described by Inglese J, Shamu CE and Guy RK. 2007) SEQUENCE No. (e.g., 1, 2, 3, etc.); […] (e.g., Cells, Incubation, Reagent, etc.); VALUE; DESCRIPTION. 1; Cells; 5 uL; white, solid-bottom, 1536-well tissue-culture treated plates. 2; Time; overnight culture at 37C with 5% CO2. 3; Compounds and control; 23 nL; Kalypsis pin tool (Wako USA) equipped with a 1536-well pin head to transfer to the assay plates. 4; Time; 48 hours; 37C with 5% CO2. 5; Reagent; 4 uL; CellTiter-Glo luminescent substrate mix. 6; Time; 20 min at room temperature. 7; Detection; Luminescence; ViewLux plate reader NOTES (numbers refer to Sequence numbers above) 1. SW13 cells were harvested from a T175 flask and resuspended in ITS-supplemented DMEM serum-free medium at a concentration of 300 000 cells/mL. Then 5 uL of resuspended cells were dispensed into each well of white, solid-bottom, 1536-well tissue-culture-treated plates using a multidrop combi dispenser. The plates were covered with stainless steel gasket lids. 2-3. The plates were cultured overnight at 37C with 5% CO2. Twenty-three nL of compounds (eight selected concentrations from the NPC / MIPE) or positive control (10 mM stock of bortezomib) in DMSO was transferred to each well of the assay plate using a pin tool (Kalypsys, San Diego, CA, USA). The final concentration of the compounds in the 5 uL assay volume ranged from 0.5 nM to 46 uM. 4-6. After 48 hours of incubation at 37C and 5% CO2, 4 uL of CellTilter-Glo luminescent substrate mix (Promega, Madison, WI, USA) was added to each well. Then the plates were incubated for 20 minutes at room temperature. 7. After incubation, luminescence was measured using a ViewLux plate reader (PerkinElmer, Waltham, MA, USA) with a clear filter was used to measure the number of metabolically competent cells. To determine compound activity in the qHTS assay, the titration-response data for each sample was plotted and modeled by a four-parameter logistic fit yielding IC50 and efficacy (maximal response) values. […] REFERENCES: Inglese J, Shamu CE and Guy RK, Reporting data from high throughput screening of small molecule libraries, Nature Chemical Biology, 2007, 3(8): 438-441. doi.org/10.1038/nchembio0807-438.
(In general: In qHTS, concentration-response curves come from the screen itself.)
Take `CC1Cc2ccccc2N1C(=O)Cc1nc(N2CCOCC2)cc(=O)[nH]1` (stereo not given): the activity (max response) was -14.8%.

For `O=C(/C=C\n1cnc(-c2cc(C(F)(F)F)cc(C(F)(F)F)c2)n1)NNc1cnccn1`, the Potency is 12.6 µM (active).

For `CC(C)Oc1ccc(C(=O)N[C@H](CNC(=O)CN(C)C)Cc2ccc(-c3cn4cccc([C@H](C)O)c4n3)cc2)cc1Cl`, the Potency was 0.0316 µM (active).

With `CC(CC(C#N)(c1ccccc1)C(C)C)N(C)C` (stereo not given), the activity (max response) is 3.72%.

`C[C@@H]1CC(=O)Nc2cccc(-c3cnn(C(C)(C)C)c3)c2N1`: the activity (max response) is 2.32%.

For the molecule `Cc1c(Cn2ccnc2)c2ccccc2n1CCC(=O)O`, the activity (max response) was 15.3%.

Regarding `CCCCOc1c(C(=O)c2c(F)cc(C)cc2F)cnc2n[nH]cc12`, the activity (max response) was -11.6%.

Take `CCN1CCN(c2ccc(Nc3cc(N(C)C(=O)Nc4c(Cl)c(OC)cc(OC)c4Cl)ncn3)cc2)CC1`: the activity (max response) is -7.03%.

With `Cc1c(-c2cnccn2)ssc1=S`, the activity (max response) is -8.54%.

In the case of `Cc1ccc(S(=O)(=O)NC(=O)NC2CCCCCCC2)cc1`, the activity (max response) was 11.9%.

Regarding `O=C1c2ccccc2S(=O)(=O)N1CCCCN1CCN(c2ncccn2)CC1`, the activity (max response) was -8.3%.

As for `Cc1ncc([N+](=O)[O-])n1C`, the activity (max response) is 9.67%.

`CC(C)NCCCC1(C(N)=O)c2ccccc2-c2ccccc21`: the activity (max response) is 9.8%.

On to `CCN1C(=O)c2ccccc2C1Nc1ccc(OCCN2CCCCC2)cc1` (stereo not given), for which the activity (max response) was 0.694%.

Consider `CN1CCC(Nc2ncc3ncnc(Nc4ccc(F)c(Cl)c4)c3n2)CC1`, for which the Potency was 18.4 µM (active).

Consider `Cc1cccc(Oc2cnc(=O)[nH]c2)c1`, for which the activity (max response) is 6.68%.

For the molecule `COc1ccc(-c2oc3ncnc(N)c3c2-c2ccc(NC(=O)Nc3cc(C(F)(F)F)ccc3F)cc2)cc1`, the activity (max response) is 0.756%.

As to `O=C(CN1CCN(Cc2ccc3c(c2)OCO3)CC1)N1c2ccccc2Sc2ccccc21`, the activity (max response) was -10.1%.

Turning to `NC(N)=NN=C(/C=C/c1ccc([N+](=O)[O-])o1)/C=C/c1ccc([N+](=O)[O-])o1`, the Potency was 2.59 µM (active).

Take `COC1=C(OC)C(=O)C(CCCCCCCCCCO)=C(C)C1=O`: the Potency was 4.11 µM (active) and 25.1 µM (active).

`O=NN(CCCl)C(=O)NCCCl`: the activity (max response) is 15.2%.

As for `NC(=O)C1(N2CCCCC2)CCN(CCCC(=O)c2ccc(F)cc2)CC1`, the activity (max response) is 1.85%.

As to `N[C@@]1(C(=O)O)CS(=O)(=O)[C@H]2[C@H](C(=O)O)[C@H]21`, the activity (max response) was 10.9%.

As to `Cn1nnc2c(C(N)=O)ncn2c1=O`, the activity (max response) was -0.0469% and 5.28%.

Regarding `O=C(O)c1ccccc1C(=O)Nc1ccc(S(=O)(=O)Nc2nccs2)cc1`, the activity (max response) is -9.68%.

Consider `CCN(CC)CCOC(=O)C1(C2CCCCC2)CCCCC1`, for which the activity (max response) was -12.2%.

For `CCCc1cc(=O)[nH]c(=S)[nH]1`, the activity (max response) was 3.86% and 14.9%.

For the molecule `c1cc(-c2cnn3cc(-c4ccc(N5CCNCC5)cc4)cnc23)c2cccnc2c1`, the Potency was 22.4 µM (active).

On to `Cc1[nH]c(C)c(Cl)c(=O)c1Cl`, for which the activity (max response) was 4.22%.

`O=C1O[C@H]([C@@H](O)CO)C(O)=C1O`: the activity (max response) is 0.904%.

Turning to `CNC1CCCN(c2c(F)cc3c(=O)c(C(=O)O)cn(C4CC4)c3c2OC)C1` (stereo not given), the activity (max response) was 2.01% and 5.57%.

Turning to `C[C@]12C=CC(=O)C=C1CC[C@H]1[C@@H]3C[C@@H](O)[C@](O)(C(=O)CO)[C@@]3(C)C[C@H](O)[C@@]12F`, the activity (max response) was 4.79%.

As for `COC(=O)Nc1cc(Nc2cc(NC3CC3)c3ncc(C#N)n3n2)c(Cl)c(N2CCN(C)CC2)c1`, the Potency is 2.82 µM (active).

For the molecule `CCCCC1C(=O)N(c2ccccc2)N(c2ccc(O)cc2)C1=O` (stereo not given), the Potency was 16.4 µM (active).

In the case of `NCCc1ccn[nH]1`, the activity (max response) was 3.59%.

For `COc1ccc(-c2oc3c(CC=C(C)C)c(OC4O[C@H](CO)[C@@H](O)[C@H](O)[C@H]4O)cc(O)c3c(=O)c2OC2O[C@@H](C)[C@H](O)[C@@H](O)[C@H]2O)cc1` (stereo not given in full), the activity (max response) is 7.81%.

For `Oc1cc2c(cc1O)C1c3ccc(O)c(O)c3OCC1(O)C2` (stereo not given), the activity (max response) was -7.46%.

On to `CCc1nc(C(N)=O)c(Nc2ccc(N3CCC(N4CCN(C)CC4)CC3)c(OC)c2)nc1NC1CCOCC1`, for which the Potency was 17.8 µM (active).

`CN(C)C1CCN(C(=O)c2ccc(NC(=O)Nc3nc(N4CCOCC4)nc(N4CCOCC4)n3)cc2)CC1`: the Potency was 0.316 µM (active).

With `Nc1nc(N)c(-c2ccccc2)s1`, the activity (max response) is 6.99%.
